The list is not random: actives were taken first. Their share in the collection is about 2.1%.
EP2 mod = EP2 receptor (human) modulation. P43116. 0.83% of 260,000 active. EP2-expressing cells, cAMP HTRF FRET, PGE2 co-stimulation. induction, % at 25 µM;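 active = compounds whose cAMP rise, as percent of the full-agonist control response, exceeds 60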;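 note: rat C6 glioma line stably carrying human EP2 under a CMV promoter; the protocol text gives 20 µM as final concentration; 100% = response of wells given 1 µM PGE2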
Target sequence (P43116 whole entry, looked up): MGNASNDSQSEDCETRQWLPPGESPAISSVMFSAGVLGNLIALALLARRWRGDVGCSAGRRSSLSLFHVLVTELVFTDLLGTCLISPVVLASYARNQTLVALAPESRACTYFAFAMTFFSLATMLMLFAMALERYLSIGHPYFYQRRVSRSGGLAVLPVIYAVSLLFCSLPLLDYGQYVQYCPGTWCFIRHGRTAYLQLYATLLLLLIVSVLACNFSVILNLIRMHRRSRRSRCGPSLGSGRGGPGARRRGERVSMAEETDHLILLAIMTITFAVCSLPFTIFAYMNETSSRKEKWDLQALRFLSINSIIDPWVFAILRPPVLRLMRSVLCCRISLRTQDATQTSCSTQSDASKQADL
GSH fluor = compound fluoresces at 488/530 nm on GSH beads; 0.25% of 190,000 active; fluorescence (KMESF) at 10 µM; GSH beads flow cytometry, compound fluorescence 488/530 nm; active compounds read high; in the data active = fluorescence above about 89;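 note: glutathione beads carrying GST-tagged Bcl family fusion proteins plus one bare bead set; values are compound well signal with DMSO vehicle wells as background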
Avidin bead fluor = avidin bead compound fluorescence profile; Avidin beads, compound fluorescence 488/530 nm, flow cytometry; active compounds read high; fluorescence (KMESF) at 10 µM; AID 1775; 0.38% of 220,000 active; in the data active = fluorescence above about 47
HMGR II inh = blocks class II HMG-CoA reductase of Enterococcus faecalis. purified E. faecalis HMGR, NADPH absorbance 340 nm kinetic. inhibition, % at 10 µM. 0.41% of 190,000 active. AID 1066;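 active = inhibition above a set limit, the median over all tested compounds plus 3 SD, cut at about 9.5% in these data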;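 note: enzyme runs in reverse so mevalonate oxidation gives rising NADPH absorbance; 0% = complete reaction with DMSO and 100% = background rate lacking mevalonate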
EP2 antag = EP2 receptor (human) inhibition; P43116; C6 glioma cells expressing human EP2, cAMP TR-FRET; cells stimulated with saturating PGE2; inhibition, % at 25 µM; 0.52% of 260,000 active; AID 1422;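 active = percent inhibition above 40 after rounding to a whole number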;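 note: rat C6 glioma host cells with rolipram phosphodiesterase inhibitor present; the protocol text gives 20 µM as final concentration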
EP2 cAMP induct = human EP2 receptor cAMP induction, negative in counter-screens; calls only at 20 µM (by protocol); 47% of 1,300 active; C6 glioma EP2 cells, cAMP HTRF induction; plus low (about EC15) PGE2 agonist; shares compounds with EP2 mod;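 active = cAMP induction above 50% in the main assay while under 30% in all four parallel counter assays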;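 note: rat C6 glioma cells stably expressing human EP2 receptor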
* marks the source's active call; other numbers are inactive results.

Screening COC(=O)C(C)Sc1ncnc2c1nnn2-c1ccc(F)cc1 (stereo unspecified) returned EP2 mod 56.4, GSH fluor 13, Avidin bead fluor 8, HMGR II inh 0.0, EP2 antag -1.6 and EP2 cAMP induct inactive.
For CCn1nc(C)c(CN(CCCN2CCOCC2)Cc2ccc(C)o2)c1C the results were EP2 mod 0.0 and EP2 antag 6.3.
Screening COC(=O)c1nc(NC(=O)C(C)(C)C)n[nH]1 returned EP2 mod 66.2*, GSH fluor 11, Avidin bead fluor 9, HMGR II inh 0.5, EP2 antag 16.3 and EP2 cAMP induct inactive.
Screening O=C(O)C1C2C=CC3(CN(c4cccc5ccccc45)C(=O)C13)O2 (stereo unspecified) returned EP2 mod -10.7 and EP2 antag 20.8.
O=C(NCCNC1CCCCC1)c1cccs1 was read as EP2 mod -9.5 and EP2 antag 10.5.
For O=c1c2[nH]c3ccc(Cl)cc3c2ncn1CCN1CCCCC1 the results were EP2 mod -12.7, GSH fluor 25, Avidin bead fluor 4, HMGR II inh -3.2 and EP2 antag 21.8.
CCOc1ccc2[nH]c(=O)c(CN(CC3CCCO3)C(=S)NCC3CCCO3)cc2c1 (stereo unspecified) was read as EP2 mod 17.5 and EP2 antag 27.0.
`COc1ccc(S(=O)(=O)N2c3cc(C)ccc3OCC2C(C)(C)C)cc1` (stereo unspecified) gave EP2 mod 66.1*, GSH fluor 14, Avidin bead fluor 34, HMGR II inh 1.8, EP2 antag 8.8 and EP2 cAMP induct active.
Cc1ccc(-c2csc(N(CC3CCCO3)C(=O)c3ccco3)n2)cc1 (stereo unspecified) was read as EP2 mod 72.3*, GSH fluor 25, Avidin bead fluor 13, HMGR II inh 5.4, EP2 antag 13.8 and EP2 cAMP induct active.
Screening COc1ccc2cc(CN(Cc3ccco3)C(c3nnnn3C3CCCCC3)C(C)C)c(=O)[nH]c2c1 (stereo unspecified) returned EP2 mod 65.7*, GSH fluor 30, Avidin bead fluor 6, HMGR II inh -1.2, EP2 antag 10.8 and EP2 cAMP induct active.
Screening CC(C)Sc1nc2ncnc(N)c2[nH]1 returned EP2 mod -26.9, GSH fluor 15, Avidin bead fluor 6, HMGR II inh -4.7 and EP2 antag 1.0.
Screening CCc1ccc(NC(=O)CSc2nnc(Cn3c(=O)sc4ccccc43)n2C)cc1 returned EP2 mod -5.6, GSH fluor 16, Avidin bead fluor 27, HMGR II inh -0.1 and EP2 antag 6.1.
CNC[C@H](O)c1ccc(O)c(O)c1 was read as EP2 mod 86.0*, GSH fluor 20, Avidin bead fluor 8, HMGR II inh -1.5, EP2 antag 10.5 and EP2 cAMP induct inactive.
Screening Cc1cc(-c2cnc(C)nc2C2CCN(C(=O)Cc3ccc(F)cc3)CC2)on1 returned EP2 mod 12.6.
`COc1cccc(OC)c1C(=O)Nc1ccc(N2CCN(C(=O)C(C)C)CC2)c(Cl)c1` gave EP2 mod -14.8 and EP2 antag 9.3.
CCOC(=O)c1c(NC(=O)Cc2cccs2)sc(C)c1C was read as EP2 mod 62.2*, GSH fluor 45, Avidin bead fluor 1, HMGR II inh -1.3, EP2 antag 10.9 and EP2 cAMP induct inactive.
`NC(=O)c1ccc(N=Nc2c(O)c3ccccc3[nH]c2=O)cc1` gave EP2 mod -21.5, Avidin bead fluor 7 and EP2 antag 13.9.
For Cc1cc(C)c(NC(=O)CSc2nc(C)cc(C)n2)c(C)c1 the results were EP2 mod -70.0 and EP2 antag 9.0.
`Cc1nn2c(N3CCCC3)cc(C(C)C)nc2c1-c1ccccc1` gave EP2 mod 75.4*, GSH fluor 8, Avidin bead fluor 8, HMGR II inh -7.3, EP2 antag 11.7 and EP2 cAMP induct active.
For Cc1cc(C(=O)CSc2nc3ccccc3c(=O)n2C)c(C)n1Cc1ccc2c(c1)OCO2 the results were EP2 mod 73.6*, GSH fluor 12, Avidin bead fluor 152*, HMGR II inh 0.8, EP2 antag 7.8 and EP2 cAMP induct inactive.
`Cc1cccc(C)c1NC(=O)CSc1nnc(Cn2nnc(-c3ccccc3)n2)n1-c1ccccc1` gave EP2 mod 73.8*, GSH fluor 45, Avidin bead fluor 35, HMGR II inh 0.0, EP2 antag 2.9 and EP2 cAMP induct inactive.
For CCOC(=O)Nc1sc(C)c(C)c1C(=O)OCC the results were EP2 mod 30.2, GSH fluor 8, Avidin bead fluor 3, HMGR II inh -2.8 and EP2 antag 2.5.
For COc1ccc2cc3c(N)nn(C(=O)Cc4ccccc4OC)c3nc2c1 the results were EP2 mod 0.0, GSH fluor 20, Avidin bead fluor 6, HMGR II inh 0.2 and EP2 antag 12.5.
Nc1cccc2nsnc12 was read as EP2 mod -21.5, Avidin bead fluor 4 and EP2 antag 9.1.
COc1ccc2[nH]c(C)cc(=O)c2c1 was read as EP2 mod 25.3, GSH fluor 20, Avidin bead fluor 22, HMGR II inh -1.1 and EP2 antag 8.1.
Screening O=C(N=C1SCC(=O)N1c1ccccc1Cl)c1ccccc1 returned EP2 mod 67.2*, GSH fluor 23, Avidin bead fluor 10, HMGR II inh 6.1, EP2 antag 6.5 and EP2 cAMP induct inactive.
For O=C(C1CC(c2cccc(Br)c2)=NO1)N1CCCCC1 (stereo unspecified) the results were EP2 mod -53.0 and EP2 antag 9.6.
`CSc1nc2nccc(-c3ccc(-c4ccccc4)cc3)n2n1` gave EP2 mod 70.1*, GSH fluor 9, Avidin bead fluor 10, HMGR II inh -5.7, EP2 antag 10.0 and EP2 cAMP induct inactive.
CCSc1nc2c(c(=O)[nH]c(=O)n2C)n1Cc1ccc(Cl)cc1 was read as EP2 mod 66.3*, GSH fluor 37, Avidin bead fluor 10, HMGR II inh -1.6, EP2 antag 11.1 and EP2 cAMP induct inactive.
CC(=O)CSc1nc(N(C)C)nc(N(C)C)n1 was read as EP2 mod 4.4, GSH fluor 18, Avidin bead fluor 15, HMGR II inh 0.2 and EP2 antag 1.0.
For CCn1c2ccccc2c2nc3ccccc3nc21 the results were EP2 mod 62.4*, GSH fluor 35, Avidin bead fluor 6, HMGR II inh -1.0, EP2 antag 5.7 and EP2 cAMP induct inactive.
COc1ccc(OC)c(S(=O)(=O)Nc2ccc(Oc3ccccc3)cc2)c1 was read as EP2 mod 5.4, GSH fluor 18, Avidin bead fluor 37, HMGR II inh -4.6 and EP2 antag 5.7.
